# In the supplement of paper PMC8728848:
# Many of the other results were omitted from the sample, so the strongest signals are more common in it than they were.
# B1: GNL (Galanthus nivalis) (protein)
# chain: MGHHHHHHHHYGTLENGHWLMVGMSIFSKDRTVELRMQDDGKLAIYYNDHCAWQSTAQQVNNAKGAVMQGDGNFCIYDKNGKATWHTNTAAPSGDSHTFVSVQDDGNLVLYKNNGATPIWSSKSNK
# Legend:
# Assay in all cases: glycan array binding signal (z-score within array); higher = stronger binding
# Settings in all cases: glycan notation: IUPAC condensed, linker removed
# [1] = target: GlcNAc(a1-4)Gal(b1-4)GlcNAc
# Procedure, shortened: (§1)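 The Consortium for Functional Glycomics database supplied 3228 glycan arrays, of which those lacking an available protein sequence were dropped. The binding signal, a within-array Z-score, was averaged across arrays of the same protein sequence and across linkers. Negative scores can be read as non-binding.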
# [2] = target: GlcNAc(a1-4)Gal(b1-4)GlcNAc(b1-3)Gal(b1-4)[Fuc(a1-3)]GlcNAc(b1-3)Gal(b1-4)[Fuc(a1-3)]GlcNAc
# Procedure, shortened: as §1
# [3] = target: GlcNAc(b1-2)Man(a1-3)[GlcNAc(b1-2)Man(a1-6)]Man(b1-4)GlcNAc(b1-4)GlcNAc
# Procedure, shortened: as §1
# [4] = target: GlcNAc(b1-2)[GlcNAc(b1-4)]Man(a1-3)[GlcNAc(b1-4)][GlcNAc(b1-2)[GlcNAc(b1-6)]Man(a1-6)]Man(b1-4)GlcNAc(b1-4)GlcNAc
# Procedure, shortened: as §1
# [5] = target: GlcNAc(b1-3)Gal(b1-4)GlcNAc
# Procedure, shortened: as §1
# [6] = target: GlcNAc(b1-3)Gal(b1-4)GlcNAc(b1-2)Man(a1-3)[GlcNAc(b1-3)Gal(b1-4)GlcNAc(b1-2)Man(a1-6)]Man(b1-4)GlcNAc(b1-4)GlcNAc
# Procedure, shortened: as §1
# [7] = target: GlcNAc(b1-3)Gal(b1-4)GlcNAc(b1-3)GalNAc
# Procedure, shortened: as §1
# [8] = target: GlcNAc(b1-3)Gal(b1-4)GlcNAc(b1-6)[GlcNAc(b1-3)]Gal(b1-4)GlcNAc
# Procedure, shortened: as §1
# [9] = target: GlcNAc(b1-4)GlcNAc(b1-4)GlcNAc(b1-4)GlcNAc(b1-4)GlcNAc(b1-4)GlcNAc
# Procedure, shortened: as §1
# [10] = target: GlcNAc6S(b1-3)Gal(b1-4)GlcNAc
# Procedure, shortened: as §1
# [11] = target: Man(a1-2)Man(a1-3)Man
# Procedure, shortened: as §1
# [12] = target: Man(a1-3)[Man(a1-6)]Man(a1-6)[Man(a1-3)]Man(b1-4)GlcNAc(b1-4)GlcNAc
# Procedure, shortened: as §1
# [13] = target: Neu5Ac(a2-3)Gal(b1-3)GlcNAc(b1-2)Man
# Procedure, shortened: as §1
# [14] = target: Neu5Ac(a2-3)Gal(b1-3)GlcNAc(b1-2)Man(a1-3)[GlcNAc(b1-4)][Neu5Ac(a2-3)Gal(b1-3)GlcNAc(b1-2)Man(a1-6)]Man(b1-4)GlcNAc(b1-4)GlcNAc
# Procedure, shortened: as §1
# [15] = target: Neu5Ac(a2-3)Gal(b1-3)GlcNAc(b1-3)Gal(b1-3)GlcNAc
# Procedure, shortened: as §1
# [16] = target: Neu5Ac(a2-3)Gal(b1-3)[Fuc(a1-4)]GlcNAc(b1-3)Gal(b1-4)[Fuc(a1-3)]GlcNAc
# Procedure, shortened: as §1
# [17] = target: Neu5Ac(a2-3)Gal(b1-3)[Neu5Ac(a2-6)]GlcNAc(b1-3)[Fuc(a1-3)[Gal(b1-4)]GlcNAc(b1-6)]Gal(b1-4)Glc
# Procedure, shortened: as §1
# [18] = target: Neu5Ac(a2-3)Gal(b1-3)]Neu5Ac(a2-3)Gal(b1-4)]GlcNAc
# Procedure, shortened: as §1
# [19] = target: Neu5Ac(a2-3)Gal(b1-4)GlcNAc(b1-2)Man(a1-3)[GlcNAc(b1-4)][Neu5Ac(a2-3)Gal(b1-4)GlcNAc(b1-2)Man(a1-6)]Man(b1-4)GlcNAc(b1-4)GlcNAc
# Procedure, shortened: as §1
# [20] = target: Neu5Ac(a2-3)Gal(b1-4)GlcNAc(b1-2)[Neu5Ac(a2-3)Gal(b1-4)GlcNAc(b1-6)]Man(a1-6)[Neu5Ac(a2-3)Gal(b1-4)GlcNAc(b1-2)Man(a1-3)]Man(b1-4)GlcNAc(b1-4)GlcNAc
# Procedure, shortened: as §1
# [21] = target: Neu5Ac(a2-3)Gal(b1-4)GlcNAc(b1-6)[Neu5Ac(a2-3)Gal(b1-3)]GalNAc
# Procedure, shortened: as §1
# [22] = target: Neu5Ac(a2-3)Gal(b1-4)[Fuc(a1-3)]GlcNAc(b1-2)Man
# Procedure, shortened: as §1
# [23] = target: Neu5Ac(a2-3)GalNAc
# Procedure, shortened: as §1
# [24] = target: Neu5Ac(a2-6)Gal(b1-4)GlcNAc(b1-2)Man(a1-3)[Man(a1-6)]Man(b1-4)GlcNAc(b1-4)GlcNAc
# Procedure, shortened: as §1
# [25] = target: Neu5Ac(a2-6)Gal(b1-4)GlcNAc(b1-2)Man(a1-6)[GlcNAc(b1-2)Man(a1-3)]Man(b1-4)GlcNAc(b1-4)GlcNAc
# Procedure, shortened: as §1
# [26] = target: Neu5Ac(a2-6)Gal(b1-4)GlcNAc(b1-3)Gal(b1-4)GlcNAc(b1-6)[Gal(b1-3)]GalNAc
# Procedure, shortened: as §1
# [27] = target: Neu5Ac(a2-6)Gal(b1-4)GlcNAc(b1-6)GalNAc
# Procedure, shortened: as §1
# [28] = target: Neu5Ac(a2-6)Gal(b1-4)GlcNAc(b1-6)[Gal(b1-3)]GalNAc
# Procedure, shortened: as §1
# [29] = target: Neu5Ac(a2-8)Neu5Ac
# Procedure, shortened: as §1
# [30] = target: Neu5Ac(a2-8)Neu5Ac(a2-3)Gal(b1-3)GalNAc(b1-4)[Neu5Ac(a2-3)]Gal(b1-4)Glc
# Procedure, shortened: as §1
# [31] = target: Neu5Gc(a2-8)Neu5Gc(a2-6)Gal(b1-4)GlcNAc
# Procedure, shortened: as §1
binder,measurement,setting,value
B1,glycan array binding signal (z-score),[1],-0.25
same,glycan array binding signal (z-score),[2],-0.175
same,glycan array binding signal (z-score),[3],8.74
same,glycan array binding signal (z-score),[4],-0.284
same,glycan array binding signal (z-score),[5],-0.226
same,glycan array binding signal (z-score),[6],0.679
same,glycan array binding signal (z-score),[7],-0.013
same,glycan array binding signal (z-score),[8],-0.255
same,glycan array binding signal (z-score),[9],-0.24
same,glycan array binding signal (z-score),[10],-0.28
same,glycan array binding signal (z-score),[11],-0.18
same,glycan array binding signal (z-score),[12],-0.2
same,glycan array binding signal (z-score),[13],-0.208
same,glycan array binding signal (z-score),[14],-0.228
same,glycan array binding signal (z-score),[15],-0.212
same,glycan array binding signal (z-score),[16],-0.191
same,glycan array binding signal (z-score),[17],-0.137
same,glycan array binding signal (z-score),[18],-0.172
same,glycan array binding signal (z-score),[19],-0.295
same,glycan array binding signal (z-score),[20],-0.159
same,glycan array binding signal (z-score),[21],-0.286
same,glycan array binding signal (z-score),[22],-0.295
same,glycan array binding signal (z-score),[23],-0.251
same,glycan array binding signal (z-score),[24],5.43
same,glycan array binding signal (z-score),[25],5.03
same,glycan array binding signal (z-score),[26],-0.216
same,glycan array binding signal (z-score),[27],-0.235
same,glycan array binding signal (z-score),[28],-0.133
same,glycan array binding signal (z-score),[29],-0.189
same,glycan array binding signal (z-score),[30],-0.285
same,glycan array binding signal (z-score),[31],-0.194
